Test [1] in a line: qHTS assay for environmental chemicals that activate the Aryl hydrocarbon Receptor (AhR) signaling pathway (AID 651777). Also: % of control where 0% means no effect; nearly all actives have a fitted effect of over 15% in size. The conditions noted are these: 1A2-DRE human hepatoma cells, luciferase, 24 h; stronger effect = higher value. The essentials: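 Stable CYP1A2 promoter/DRE-luciferase human hepatoma line treated 24 hr; One-Glo luminescence, 30 min RT.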
(Quantitative high-throughput screening tests each substance at several concentrations.)

Test [2] in a line: qHTS for compounds that reverse cellular toxicity of Amyloid beta (A-beta) peptide in yeast: LOPAC Validation Assay (AID 720559).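 Also: plate controls were DMSO for no effect and equimolar ferric chloride plus clioquinol rescue for full effect.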 The conditions noted are these: yeast expressing A-beta; series mostly up to 46.1 µM. The procedure, abridged:
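OD600 growth readout after 48 hr at 30 C; A-beta-toxic yeast plus pinned compounds in medium. Normalization: DMSO = negative, equimolar FeCl3 + clioquinol = positive.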

A short description of test [3]: qHTS for Activators of Parkin Expression: LOPAC Validation Assay (NLuc Reporter) (AID 720572;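 also: 0% = DMSO and 100% = positive control compound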). The following applies: Parkin promoter NanoLuc reporter cells, luminescence; series mostly up to 46.1 µM. The procedure, abridged: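 Cells harboring the Parkin-promoter coincidence reporter were treated for 24 h at seven concentrations. NLuc output was measured sequentially after the FLuc channel and scaled between DMSO and positive control values.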

Test [4] in a line: qHTS for Activators of Parkin Expression: LOPAC Validation Assay (FLuc Reporter) (AID 720573;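 also: 0% = DMSO and 100% = positive control compounds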). The following applies: Cell line, PRKN promoter firefly luciferase reporter, vehicle wells = 0, positive control = 100%; series mostly up to 46.1 µM. The essentials:
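FLuc luminescence read-out from a neuronal line expressing a Parkin-promoter-driven coincidence reporter. Cells treated 24 h at 37 C, 5% CO2 with compounds at 7 concentrations; signal increase normalized to DMSO and positive control.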

The nature of test [5]: qHTS assay for small molecule agonists of the antioxidant response element (ARE) signaling pathway measured by Nrf2-dependant transcriptional activity (AID 720636; active = well fitted curve in the direction sought with a large enough effect in the repeat runs; an effect the other way counts as inactive or inconclusive;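 also: HepG2 cells with an ARE-driven luciferase reporter; % of control where 0% means no effect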). The following applies: ARE-luc HepG2, Nrf2 luciferase reporter, 16 h; series mostly up to 92.4 µM. The procedure, abridged:
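Reporter gene assay, HepG2 ARE-luc: 16 hr compound, 37 C, 5% CO2; read-out luciferase luminescence.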

Test [6] can be described thus: qHTS assay for small molecule agonists of the antioxidant response element (ARE) signaling pathway measured by Nrf2-dependant transcriptional activity - cell viability counter screen (AID 720653; active = well fitted curve in the direction sought with a large enough effect in the repeat runs; an effect the other way counts as inactive or inconclusive; also: potency is read from the fitted curve at half-maximal effect; as to max response: % is scaled to controls: 0 for no effect and ±100 for the full control effect). The following applies: ARE-bla HepG2 viability, CellTiter-Glo ATP luminescence, 16 h; max response: stronger effect = lower value. The procedure, abridged:
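ARE-bla HepG2 cells (2,000/well) rested 5 hrs at 37C/5% CO2, then exposed to compounds in DMSO for 16 hrs. Viability was read in the same wells as intracellular ATP by luminescence, 30 min at room temperature after reagent addition.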

Test [7] deals with T1, Hexokinase-4 (Homo sapiens) + Glucokinase regulatory protein (Homo sapiens) (UniProt P35557+Q14397). The test can be described thus: qHTS assay for inhibitors of recombinant human GCK-GKRP interaction: Diaphorase-coupled assay (AID 743205). The following applies: G6PDH/diaphorase resorufin fluorescence; series mostly up to 57.5 µM. The procedure, abridged:
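Resorufin fluorescence (525/590 nm), read each minute over 30 min, reports GCK activity coupled via G6PDH and diaphorase. Reaction: 10 nM GST-GCK, 10 nM FLAG-GKRP, 5 mM glucose, 0.4 mM ATP, 0.15 mM NADP+, 0.1 mM resazurin.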

The target of test [8] is Tumor necrosis factor (Homo sapiens) (UniProt P01375). The test can be described thus: qHTS assay to identify small molecules that stimulate Tumor Necrosis Factor-alpha (TNF-alpha) secretion (AID 651757; active = well fitted curve in the direction sought with a large enough effect in the signal ratio; the % refers to the signal ratio; also: 0% is about no effect). The conditions noted are these: Human cells, HTRF 665/615 ratio; series mostly up to 92.2 µM. The procedure, abridged: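 Using 3000 THP-1 cells per well, compounds and controls were applied for 17 hrs at 37 C. Detection followed with two labeled anti-TNF-alpha antibodies (cryptate donor, XL665 acceptor) for 3 hr at room temperature, measured by TR-FRET.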

A short description of test [9]: qHTS assay to identify small molecules that stimulate interleukin-8 (IL-8) secretion (AID 651758; active = well fitted activation curve with a large enough effect in the signal ratio; the % refers to the signal ratio; also: 0% is about no effect). The following applies: HTRF ratio (665/615); series mostly up to 92.2 µM. The procedure, abridged: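 Quantitative HTS in THP-1 monocytic cells at 2000 cells per well, with 16 hrs compound incubation at 37 C. IL-8 in the medium was then quantified by HTRF immunoassay, read after 1-3 hrs at room temperature.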

The nature of test [10]: qHTS assay for small molecule antagonists of the retinoid-related orphan receptor gamma (ROR-gamma) signaling pathway - cell viability counter screen (AID 720652; active = well fitted curve in the direction sought with a large enough effect in the repeat runs; an effect the other way counts as inactive or inconclusive;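 also: compound exposure lasted 16 hr before ATP read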; also: potency is read from the fitted curve at half-maximal effect). The following applies: RORgamma reporter cell line viability counter screen; series mostly up to 92.2 µM. The essentials:
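ATP-based viability readout in the ROR-gamma reporter CHO cells after 16 hr compound exposure under doxycycline induction.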

A short description of test [11]: qHTS assay for small molecule disruptors of the mitochondrial membrane potential - 5 hr assay (AID 651755; calls by dose curve; also: potency is read from the fitted curve at half-maximal effect; nearly all actives have a fitted effect of over 40% in size). The following applies: JC-1-type ratio dye; series mostly up to 92.2 µM. The essentials: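 Seed HepG2 overnight, add compound, incubate 5 hr at 37C and 5% CO2, stain 30 min with Mito-MPS, then measure monomer (490/535 nm) and aggregate (540/590 nm) fluorescence.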

Test [12] deals with Nuclear receptor ROR-gamma (Homo sapiens) (UniProt P51449). The test can be described thus: qHTS assay for small molecule antagonists of the retinoid-related orphan receptor gamma (ROR-gamma) signaling pathway (AID 651802). Also: nearly all actives have a fitted effect of over 60% in size. Also: potency is read from the fitted curve at half-maximal effect. The conditions noted are these: ROR-gamma antagonist cell reporter assay; series mostly up to 92.2 µM. The essentials: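 Doxycycline-induced reporter activity in engineered CHO cells (TET-inducible ROR, RORE-LUC) was measured by luminescence after 16hr compound exposure at 37C.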

Test [13] deals with Arylsulfatase A (Homo sapiens) (UniProt P15289). The test can be described thus: qHTS screen for enhancers of Arylsulfatase A (ASA1): LOPAC Validation Assay (AID 720538). The conditions noted are these: ASA enzyme activity, LOPAC qHTS enhancer assay; series mostly up to 57.5 µM. The procedure, abridged: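 Read-out: fluorescence at Ex=525/Em=598 nm after 1N NaOH final stop. Patient fibroblasts carrying ASA-I179S had 48h compound exposure, then 14h room-temperature pNCS hydrolysis (0.5mM final) in lysis buffer. Signal increase = enhanced activity.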

The target of test [14] is T1, Hexokinase-4 (Homo sapiens) + Glucokinase regulatory protein (Homo sapiens). The test can be described thus: qHTS assay for inhibitors of recombinant human GCK-GKRP interaction: ADP-Glo assay (AID 743206).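 Also: plate controls were DMSO plus enzyme for no effect and no enzyme for full effect.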 The following applies: ADP-Glo luminescence, 60 min, 0% = vehicle-only wells with enzyme present; series mostly up to 76.9 µM. The procedure, abridged:
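Pin-transferred compounds meet a 15 nM GST-GCK/15 nM FLAG-GKRP/2 uM S6P mix (dispense concentrations). ATP is then added to 0.4 mM final with 5 mM glucose, and the reaction runs 60 min at room temperature. ADP is quantified luminescently.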

Test [15] has the same target. The test can be described thus: qHTS assay for inhibitors of recombinant human GCK-GKRP interaction: HTRF assay (AID 743207).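 Also: 0% = DMSO with GCK present and -100% = DMSO wells lacking GCK.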 The following applies: recombinant GCK-GKRP HTRF binding, 60 min, with sorbitol-6-phosphate; series mostly up to 57.5 µM. The essentials:
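HTRF read-out (ex 320 nm; 615/665 nm emission) after 60 min RT equilibration of 5 nM GST-GCK, 5 nM FLAG-GKRP, 2 uM S6P, compound and anti-FLAG/anti-GST detection antibodies; signal normalized between DMSO wells with and without GCK.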

Test [16] in a line: qHTS for small molecule inhibitors of Yes1 kinase: Counter Assay (AID 686950).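 Also: no kinase present so only ADP-Glo detection of a fixed ADP amount is tested; luminescence from ADP-Glo reporting ADP in a fixed ATP and ADP mixture; 0% = DMSO wells with ATP plus ADP and -100% = ATP-only wells without ADP.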 The following applies: series mostly up to 76.9 µM. The procedure, abridged:
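Measuring interference with ADP-Glo, the assay ran 60 min at room temperature on an ATP/ADP mix lacking enzyme. Values were normalized to ATP-plus-ADP (maximum) and ATP-only (minimum) DMSO controls.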

Each structure is given as a SMILES string. Where “and” joins values, the source holds several entries; their conditions need not be identical. Identical values can stand only once. Unmarked numbers belong to inactive results. Results filed as inconclusive are left out. Calls of active or inactive are those of the source. Unless noted, calls follow the shape of the dose curve; as a rule, active = well fitted curve in the direction sought with a large enough effect; inconclusive = small, poorly fitted or top-dose-only effect, or another doubt; inactive = no such curve, though single readings can be large; an effect the other way counts as inactive or inconclusive.

T1 sequence (P35557 whole entry, looked up): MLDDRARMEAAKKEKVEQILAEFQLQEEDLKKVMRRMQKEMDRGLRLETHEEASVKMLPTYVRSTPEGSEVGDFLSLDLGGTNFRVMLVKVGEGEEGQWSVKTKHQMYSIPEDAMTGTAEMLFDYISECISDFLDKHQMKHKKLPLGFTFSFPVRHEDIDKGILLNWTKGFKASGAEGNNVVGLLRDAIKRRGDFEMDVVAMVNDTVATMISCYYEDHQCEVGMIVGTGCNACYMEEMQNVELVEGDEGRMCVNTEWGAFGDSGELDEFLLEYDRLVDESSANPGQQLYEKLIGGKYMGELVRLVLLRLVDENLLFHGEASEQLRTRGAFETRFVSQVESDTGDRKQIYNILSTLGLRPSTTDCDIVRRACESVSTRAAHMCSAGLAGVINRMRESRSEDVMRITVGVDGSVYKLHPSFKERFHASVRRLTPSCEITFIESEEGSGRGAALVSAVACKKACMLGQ
T1 sequence (Q14397 whole entry, looked up): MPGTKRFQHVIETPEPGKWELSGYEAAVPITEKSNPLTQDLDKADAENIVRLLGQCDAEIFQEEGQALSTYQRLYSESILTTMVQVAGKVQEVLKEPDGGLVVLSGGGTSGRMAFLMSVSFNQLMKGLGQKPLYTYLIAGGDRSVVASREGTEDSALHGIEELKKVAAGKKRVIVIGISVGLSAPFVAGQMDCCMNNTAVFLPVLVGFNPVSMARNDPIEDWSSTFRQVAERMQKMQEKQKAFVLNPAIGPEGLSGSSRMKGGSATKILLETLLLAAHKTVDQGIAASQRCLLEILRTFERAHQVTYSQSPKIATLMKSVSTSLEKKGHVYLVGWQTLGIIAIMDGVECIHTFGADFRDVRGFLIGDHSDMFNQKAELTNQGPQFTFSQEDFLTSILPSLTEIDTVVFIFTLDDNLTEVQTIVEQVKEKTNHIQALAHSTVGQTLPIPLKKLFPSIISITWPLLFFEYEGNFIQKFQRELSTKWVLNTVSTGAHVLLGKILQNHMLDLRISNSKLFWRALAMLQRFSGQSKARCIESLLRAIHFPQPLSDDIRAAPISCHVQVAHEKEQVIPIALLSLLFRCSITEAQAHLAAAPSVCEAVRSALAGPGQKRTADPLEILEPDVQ
Tumor necrosis factor (Homo sapiens), sequence (P01375 whole entry, looked up): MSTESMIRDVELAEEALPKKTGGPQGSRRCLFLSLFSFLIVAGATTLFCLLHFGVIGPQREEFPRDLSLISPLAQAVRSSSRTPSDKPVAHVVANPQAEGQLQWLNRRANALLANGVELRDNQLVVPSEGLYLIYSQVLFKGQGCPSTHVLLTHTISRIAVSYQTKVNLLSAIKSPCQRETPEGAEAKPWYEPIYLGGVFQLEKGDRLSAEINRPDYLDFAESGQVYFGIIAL
Nuclear receptor ROR-gamma (Homo sapiens), sequence (P51449 whole entry, looked up): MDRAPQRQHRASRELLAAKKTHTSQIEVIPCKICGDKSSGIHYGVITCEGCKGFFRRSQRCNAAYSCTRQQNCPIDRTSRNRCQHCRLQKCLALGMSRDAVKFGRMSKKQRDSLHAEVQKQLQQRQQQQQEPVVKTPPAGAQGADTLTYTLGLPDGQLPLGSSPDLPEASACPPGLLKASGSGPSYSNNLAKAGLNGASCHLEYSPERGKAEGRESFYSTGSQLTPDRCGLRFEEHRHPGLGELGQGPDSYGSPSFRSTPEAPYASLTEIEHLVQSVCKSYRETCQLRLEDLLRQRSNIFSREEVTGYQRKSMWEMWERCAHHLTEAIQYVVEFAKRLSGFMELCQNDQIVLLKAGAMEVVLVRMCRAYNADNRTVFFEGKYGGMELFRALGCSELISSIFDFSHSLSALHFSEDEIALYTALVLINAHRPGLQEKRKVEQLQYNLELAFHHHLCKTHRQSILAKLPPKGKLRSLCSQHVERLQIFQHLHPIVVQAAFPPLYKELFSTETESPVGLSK
Arylsulfatase A (Homo sapiens), sequence (P15289 whole entry, looked up): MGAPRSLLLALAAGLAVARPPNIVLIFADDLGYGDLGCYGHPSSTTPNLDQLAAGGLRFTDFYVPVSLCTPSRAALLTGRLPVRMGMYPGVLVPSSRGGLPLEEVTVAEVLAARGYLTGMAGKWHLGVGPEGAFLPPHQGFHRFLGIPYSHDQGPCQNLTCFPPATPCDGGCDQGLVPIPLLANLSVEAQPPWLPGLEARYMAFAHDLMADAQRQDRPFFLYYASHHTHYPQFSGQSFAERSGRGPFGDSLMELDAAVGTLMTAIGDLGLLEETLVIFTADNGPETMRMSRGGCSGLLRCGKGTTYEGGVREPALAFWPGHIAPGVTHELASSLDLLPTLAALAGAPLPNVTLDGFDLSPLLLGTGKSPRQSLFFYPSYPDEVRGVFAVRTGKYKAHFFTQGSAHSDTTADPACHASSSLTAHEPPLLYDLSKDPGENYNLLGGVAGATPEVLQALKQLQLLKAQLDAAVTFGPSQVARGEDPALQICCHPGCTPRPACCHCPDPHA

With `C[C@]12CC[C@@H]3c4ccc(O)cc4CC[C@H]3[C@@H]1CCC2=O`, in test [1], the activation was 0.316%. For the same molecule, the call in test [2], in [4], in test [5] and in test [7] was inactive. The Potency result in test [3] is “inactive”. Moreover, in [6], the max response is -0.718%.
For `O=C1c2c(O)cccc2Cc2cccc(O)c21`, the result in test [8], in test [9] and in [5] was inactive. For the same molecule, the activation in test [1] was -0.232%. Besides, the Potency entry in test [10] is “inactive”. Further, the max response in test [6] is -0.576%.
Take `Cc1c(O)cccc1C(=O)N[C@@H](CSc1ccccc1)[C@H](O)CN1C[C@H]2CCCC[C@H]2C[C@H]1C(=O)NC(C)(C)C`: the Potency in [11] was 66.8 µM (active); in test [12] it was 8.41 µM (active); in test [10], 66.8 µM (active); in [6], 44.7 µM (active). Also, the outcome in [8] and in [5] was inactive. Also, the activation in test [1] is -9.16%.
Consider `CC(O)COc1ccccc1` (centres undefined), for which the activation in [1] was 1.38%. In test [5], the outcome was inactive. Besides, the max response in test [6] was -6.41%.
As to `COc1ccc(Cl)cc1C(=O)NCCc1ccc(S(=O)(=O)NC(=O)NC2CCCCC2)cc1`, the activation in [1] is 1.06%. Also, in test [13], the Potency entry was “inactive”. Moreover, the call in [2], in test [4], in test [5], in [7], in test [14] and in test [15] was inactive. Further, in test [6], the max response was -18.1%.
Consider `COc1ccccc1O`, for which the outcome in test [8] and in [5] was inactive. Further, the activation in test [1] is 0.592% and -0.634% and 2.1%. Also, the Potency result in test [12] and in [10] was “inactive” in each case. Besides, the max response in test [6] is 0.99% and -1.64% and 4.12%.
On to `CCN(CC)CCNC(=O)c1c(C)[nH]c(/C=C2\C(=O)Nc3ccc(F)cc32)c1C`, for which the molecule was classed as inactive in test [16].
In the case of `O=S(=O)(O)NC1CCCCC1`, the activation in test [1] was 1.78%. Moreover, in [5], the outcome was inactive. Also, in test [6], the max response is 2.33%.
Take `CN(C)CCCN1c2ccccc2CCc2ccccc21`: the activation in test [1] is -0.861%. Also, the Potency result in test [13] and in [3] was “inactive” in each case. Further, the result in [2], in test [4] and in [5] was inactive. The max response in test [6] was -13.3%.

(Values after PubChem BioAssay (NCATS).)
